Experimental data: PMC5540273 (PLoS ONE, 2017)

Test system: ZAK
Settings: concentration: 1 μM, replicates: in singlicate; n = 1
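Note: KINOMEscan kinase panel screen.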

Compared with `CN1CCN(CCCNc2nccc(-c3c(-c4ccc(F)cc4)nn4cc(C(F)(F)F)ccc34)n2)CC1` [GW621581], `CCCCc1nn2ncccc2c1-c1ccnc(Nc2ccc(N3CCN(C)CC3)cc2)n1` [GW684941] is higher in “%Inh” value: 17% for the first, 51% for the second.

`Nc1n[nH]c2cnc(-c3ccccc3)cc12` [SB-642124] and `Nc1ncnc2c1nc(-c1ccccc1)n2-c1ccccc1` [SKF-97293] are the same in “%Inh” value: 16% for the first, 16% for the second.

Going from `Cc1occc1-c1ncc(OC[C@@H](N)Cc2c[nH]c3ccccc23)cc1-c1ccc2[nH]nc(C)c2c1.O=C(O)C(F)(F)F` [GSK682037] to `Nc1ncc(-c2cccnc2)c2scc(-c3ccc4c(c3)CCN4C(=O)Cc3ccccc3)c12` [GSK683281], the “%Inh” value rises from 0% to 9%.

Compared with `Cl.NC(=O)c1cccc(Nc2nccc(Nc3ccc(Oc4c(Cl)cccc4Cl)c(Cl)c3)n2)c1` [GW659009], `Cc1ccc(F)c(C(=O)Nc2cccc(-c3nn4ccccc4c3-c3ccnc(Nc4cccc(F)c4)n3)c2)c1F` [GSK361061] is higher in “%Inh” value: 10% for the first, 89% for the second.

Going from `CCc1ccc(-c2ccc3c(c2)-c2c(cnn2C)S(=O)(=O)N3C)cc1` to `Nc1ncc(-c2ccc3nccc(-c4ccncc4)c3c2)cc1S(=O)(=O)N1CCOCC1` [GSK1627798], the “%Inh” value falls from 3% to 0%.

`c1ccc(-c2n[nH]cc2Nc2ccnc3ccccc23)nc1` [GW694077] and `CC(C)(C)c1ccc2nccc(Nc3cccc(O)c3)c2c1` [GW856795] are the same in “%Inh” value: 0% for the first, 0% for the second.

Compared with `c1ccc(Oc2ccc(Nc3ccnc4cc(-c5ccc(CNCCN6CCOCC6)o5)ccc34)cc2)nc1` [GW567145], `COc1ccc(CNC(=O)NC2CCN(c3ccnc(Nc4ccc(F)cc4)n3)CC2)cc1` [GSK1379788] is lower in “%Inh” value: 77% for the first, 0% for the second.

`Cn1cc(-c2[nH]c3cc(NC(=O)[C@H](N)C4CCCCC4)cc4c3c2C=NNC4=O)cn1` and `Cc1cccc(Nc2nc(N[C@H]3CCNC3)ncc2C(N)=O)c1.Cl` [GSK2197149] are the same in “%Inh” value: 0% for the first, 0% for the second.

First: FC(F)(F)c1ccc(/C=C/c2cncnc2Nc2ccc3[nH]c(Cc4ccccc4)nc3c2)cc1 [GW709199]
Second: COC(=O)Nc1nc2cc(Oc3ccc(NC(=O)Nc4cc(C(F)(F)F)ccc4F)cn3)ccc2[nH]1.Cl.Cl [GW681170]
The “%Inh” value of the first is lower: 0% for the first, 92% for the second.

Compared with `COc1cc2c(cc1OCCN1CCNCC1)ncc1c3ccc(C#N)cc3[nH]c21`, `O=c1[nH]cc(-c2ccc(N3CCOCC3)cc2)c2sc(-c3cn[nH]c3)cc12` [GSK2276055] is higher in “%Inh” value: 8% for the first, 69% for the second.

Compared with `CC(=O)N1CCN(c2ccc(Nc3nccc(-c4sc(C(C)C)nc4-c4cccc(NS(=O)(=O)c5cccc(Cl)c5)c4)n3)cn2)CC1` [GSK1660437], `CC(C)c1nc(-c2cccc(NS(=O)(=O)c3c(F)cccc3F)c2F)c(-c2ccnc(Nc3ccc(N4CCOCC4)nc3)n2)s1` [GSK2008607] is higher in “%Inh” value: 96.7% for the first, 99.1% for the second.

`Cc1cccc(NC(=O)Nc2ccc(Oc3ncnc4ccn(C)c34)cc2)c1` and `CSc1cccc2c(-c3ccncn3)c(-c3ccc(F)cc3)nn12` [GW514786] are the same in “%Inh” value: 0% for the first, 0% for the second.

`COc1cc(Nc2nccc(N3CCC(NC(=O)Nc4cccc(C(C)=O)c4)C3)n2)cc(OC)c1OC` (stereo not shown) [GSK1379753] and `COc1cc(Nc2nccc(-c3c(-c4cccc(NC(=O)c5c(F)cccc5F)c4)nn4ccccc34)n2)cc(OC)c1OC` [GSK323521] are the same in “%Inh” value: 0% for the first, 0% for the second.

Compared with `C[C@@H](Oc1cc(-n2cnc3cc(-c4ccnc(NCCS(C)(=O)=O)c4)ccc32)sc1C(N)=O)c1ccccc1Cl` [GSK907232], `NCCCC(NC(=O)c1cc(Br)c(-c2ccnc3[nH]ccc23)s1)c1ccccc1.O=C(O)C(F)(F)F.O=C(O)C(F)(F)F` (stereo not shown) [GSK1287544] is higher in “%Inh” value: 27% for the first, 59% for the second.

Going from `O=C(Nc1n[nH]c2nc(-c3ccc(O)cc3)ccc12)C1CC1` [SB-710363] to `COc1cccc(-c2ccc3c(NC(=O)C4CC4)n[nH]c3n2)c1` [SB-710903], the “%Inh” value falls from 23% to 0%.

Test system: ZAP70
Settings: concentration: 1 μM, replicates: in singlicate; n = 1

`O=C(Nc1cccc(-c2nn3ccccc3c2-c2ccnc(Nc3cccc(F)c3)n2)c1)c1c(F)ccc(F)c1Cl` [GSK357952] and `Cc1ccc(F)c(C(=O)Nc2cccc(-c3nn4ccccc4c3-c3ccnc(Nc4cccc(F)c4)n3)c2)c1F` [GSK361061] are the same in “%Inh” value: 0% for the first, 0% for the second.

`c1ccc(-c2cnc3nccnn23)cc1` [AH20685] and `Nc1n[nH]c2cnc(-c3ccccc3)cc12` [SB-642124] are the same in “%Inh” value: 0% for the first, 0% for the second.

Going from `CN(c1ccc(NC(=O)Nc2cc(C(F)(F)F)ccc2F)cc1)c1ccnc(Nc2ccc(S(N)(=O)=O)cc2)n1` [GW809893] to `COC(=O)Nc1nc2cc(Oc3ccc(NC(=O)Nc4cc(C(F)(F)F)ccc4F)cn3)ccc2[nH]1.Cl.Cl` [GW681170], the “%Inh” value falls from 27% to 0%.

`O=C(Nc1n[nH]c2cc(-c3ccoc3)ccc12)C1CC1` [SB-738481] and `O=C(Nc1n[nH]c2nc(-c3ccc(O)cc3)ccc12)C1CC1` [SB-710363] are the same in “%Inh” value: 0% for the first, 0% for the second.

Compared with `C[C@@H]1CC[C@@H](C(=O)Nc2ccccc2)CN1c1cc(-c2ccc3c(N)n[nH]c3c2)nc(N)n1` [GSK2286062], `COc1cccc(-c2ccc3c(NC(=O)C4CC4)n[nH]c3n2)c1` [SB-710903] is higher in “%Inh” value: 0% for the first, 48% for the second.

`O=C(Nc1cccc(-c2nn3ncccc3c2-c2ccnc(Nc3ccccc3)n2)c1)c1c(F)cccc1F` [GSK198271] and `COc1cc(Nc2nccc(-c3c(-c4cccc(NC(=O)c5c(F)cccc5F)c4)nn4ccccc34)n2)cc(OC)c1OC` [GSK323521] are the same in “%Inh” value: 0% for the first, 0% for the second.

Compared with `COc1cccc(NC(=O)NC2CCN(c3ccnc(Nc4cc(OC)c(OC)c(OC)c4)n3)C2)c1` (stereo not shown) [GSK1379763], `COc1cc(Nc2nccc(N3CCC(NC(=O)Nc4cccc(C(C)=O)c4)C3)n2)cc(OC)c1OC` (stereo not shown) [GSK1379753] is higher in “%Inh” value: 0% for the first, 12% for the second.

`CN1CCN(CCCNc2nccc(-c3c(-c4ccc(F)cc4)nn4cc(C(F)(F)F)ccc34)n2)CC1` [GW621581] and `CCCCc1nn2ncccc2c1-c1ccnc(Nc2ccc(N3CCN(C)CC3)cc2)n1` [GW684941] are the same in “%Inh” value: 0% for the first, 0% for the second.

`Cc1occc1-c1ncc(OC[C@@H](N)Cc2c[nH]c3ccccc23)cc1-c1ccc2[nH]nc(C)c2c1.O=C(O)C(F)(F)F` [GSK682037] and `Nc1ncc(-c2cccnc2)c2scc(-c3ccc4c(c3)CCN4C(=O)Cc3ccccc3)c12` [GSK683281] are the same in “%Inh” value: 0% for the first, 0% for the second.

`Cl.NC(=O)c1cccc(Nc2nccc(Nc3ccc(Oc4c(Cl)cccc4Cl)c(Cl)c3)n2)c1` [GW659009] and `CC(=O)N1CCN(c2ccc(Nc3nccc(-c4sc(C(C)C)nc4-c4cccc(NS(=O)(=O)c5cccc(Cl)c5)c4)n3)cn2)CC1` [GSK1660437] are the same in “%Inh” value: 0% for the first, 0% for the second.

`CCc1ccc(-c2ccc3c(c2)-c2c(cnn2C)S(=O)(=O)N3C)cc1` and `Nc1ncc(-c2ccc3nccc(-c4ccncc4)c3c2)cc1S(=O)(=O)N1CCOCC1` [GSK1627798] are the same in “%Inh” value: 0% for the first, 0% for the second.

First: c1ccc(-c2n[nH]cc2Nc2ccnc3ccccc23)nc1 [GW694077]
Second: CC(C)(C)c1ccc2nccc(Nc3cccc(O)c3)c2c1 [GW856795]
The “%Inh” value of the first is lower: 0% for the first, 42% for the second.

First: c1ccc(Oc2ccc(Nc3ccnc4cc(-c5ccc(CNCCN6CCOCC6)o5)ccc34)cc2)nc1 [GW567145]
Second: COc1ccc(CNC(=O)NC2CCN(c3ccnc(Nc4ccc(F)cc4)n3)CC2)cc1 [GSK1379788]
The “%Inh” value of the first is lower: 0% for the first, 4% for the second.

First: Cn1cc(-c2[nH]c3cc(NC(=O)[C@H](N)C4CCCCC4)cc4c3c2C=NNC4=O)cn1
Second: Cc1cccc(Nc2nc(N[C@H]3CCNC3)ncc2C(N)=O)c1.Cl [GSK2197149]
The “%Inh” value of the first is higher: 17% for the first, 0% for the second.

Compared with `FC(F)(F)c1ccc(/C=C/c2cncnc2Nc2ccc3[nH]c(Cc4ccccc4)nc3c2)cc1` [GW709199], `Nc1ncnc2c1nc(-c1ccccc1)n2-c1ccccc1` [SKF-97293] is higher in “%Inh” value: 9% for the first, 12% for the second.

First: COc1cc2c(cc1OCCN1CCNCC1)ncc1c3ccc(C#N)cc3[nH]c21
Second: O=c1[nH]cc(-c2ccc(N3CCOCC3)cc2)c2sc(-c3cn[nH]c3)cc12 [GSK2276055]
The “%Inh” value of the first is higher: 28% for the first, 0% for the second.

Going from `Cc1cccc(NC(=O)Nc2ccc(Oc3ncnc4ccn(C)c34)cc2)c1` to `CSc1cccc2c(-c3ccncn3)c(-c3ccc(F)cc3)nn12` [GW514786], the “%Inh” value rises from 0% to 8%.

`C[C@@H](Oc1cc(-n2cnc3cc(-c4ccnc(NCCS(C)(=O)=O)c4)ccc32)sc1C(N)=O)c1ccccc1Cl` [GSK907232] and `CC(C)c1nc(-c2cccc(NS(=O)(=O)c3c(F)cccc3F)c2F)c(-c2ccnc(Nc3ccc(N4CCOCC4)nc3)n2)s1` [GSK2008607] are the same in “%Inh” value: 0% for the first, 0% for the second.

In the case of `NCCCC(NC(=O)c1cc(Br)c(-c2ccnc3[nH]ccc23)s1)c1ccccc1.O=C(O)C(F)(F)F.O=C(O)C(F)(F)F` (stereo not shown) [GSK1287544], the “%Inh” value is reported as 0%.
